In assay [1] the target is Estrogen receptor (Homo sapiens) (UniProt P03372). As to the kind of experiment: qHTS assay to identify small molecule antagonists of the estrogen receptor alpha (ER-alpha) signaling pathway using the BG1 cell line in the presence of 0.1 nM 17-beta-estradiol (AID 1259244). Also: nearly all actives have a fitted effect of over 50% in size. Also: potency is read from the fitted curve at half-maximal effect. The essentials: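 VM7Luc4E2; 4xERE-luciferase; 0.1 nM E2 final; 22 h co-incubation, 37C; ONE-Glo luminescence after 30 min at room temperature.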
Chain of Estrogen receptor (Homo sapiens) (P03372 whole entry, looked up): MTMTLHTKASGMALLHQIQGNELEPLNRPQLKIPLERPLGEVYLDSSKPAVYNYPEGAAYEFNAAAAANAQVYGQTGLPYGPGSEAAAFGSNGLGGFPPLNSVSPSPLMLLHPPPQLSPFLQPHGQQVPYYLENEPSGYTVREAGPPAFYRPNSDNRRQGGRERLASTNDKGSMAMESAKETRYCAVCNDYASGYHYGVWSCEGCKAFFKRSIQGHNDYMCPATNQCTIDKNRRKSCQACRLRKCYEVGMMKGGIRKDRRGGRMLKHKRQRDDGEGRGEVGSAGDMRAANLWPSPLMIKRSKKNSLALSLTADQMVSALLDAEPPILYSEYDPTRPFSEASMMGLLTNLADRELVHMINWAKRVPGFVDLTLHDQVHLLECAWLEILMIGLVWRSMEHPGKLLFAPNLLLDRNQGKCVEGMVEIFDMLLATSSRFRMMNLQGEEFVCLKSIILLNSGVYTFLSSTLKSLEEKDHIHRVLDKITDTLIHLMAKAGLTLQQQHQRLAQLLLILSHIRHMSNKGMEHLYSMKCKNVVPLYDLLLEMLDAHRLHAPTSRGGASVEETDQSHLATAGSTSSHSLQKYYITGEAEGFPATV
In general terms: Quantitative high-throughput screening tests each substance at several concentrations.

Assay [2] is described as follows: qHTS assay to identify small molecule HDAC inhibitors (AID 1259364).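 Also: wild-type HCT-116 cells with endogenous class I/II HDAC activity; top concentration of the series differs between compounds; nearly all actives have a fitted effect of over 45% in size.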 The essentials: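 Relative class I and II HDAC activity is taken from the luminogenic signal in HCT-116 cells, with compound exposure 2 hr and reagent development 30 min at room temperature.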
Assay [3] in a line: qHTS assay to identify small molecule HDAC inhibitors - cell viability counter screen (AID 1259365). Also: series mostly up to about 92 µM; nearly all actives have a fitted effect of over 50% in size. The method, boiled down:
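Following a 2hr exposure of overnight-plated wild-type HCT-116 cells to DMSO-delivered compounds, CellTiter-Glo was added and luminescence recorded after 30min at room temperature.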

A short description of assay [4]: qHTS assay to identify small molecule agonists of the sonic hedgehog signaling (Shh) pathway - cell viability counter screen (AID 1259366). Also: nearly all actives have a fitted effect of over 50% in size. The essentials:
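After a 4hr attachment at 37C, NIH/3T3 cells bearing an integrated Gli1-driven luciferase reporter were dosed with compounds. Treatment lasted 24hr, with the final hour including CellTiter-Fluor for a fluorescence viability measurement.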

Assay [5] is described as follows: qHTS assay to identify small molecule antagonists of the sonic hedgehog signaling (Shh) pathway - cell viability counter screen (AID 1259367). Also: nearly all actives have a fitted effect of over 55% in size. The method, boiled down: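 After a 4 hr settling period, 3T3 Gli1-Luc cells were treated with DMSO-dissolved chemicals and conditioned medium, kept 24 hr at 37C in 5% CO2, and assayed for viability by CellTiter-Fluor fluorescence following 1 hr reagent incubation.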

A short description of assay [6]: qHTS assay to identify small molecule agonists of the sonic hedgehog signaling (Shh) pathway (AID 1259368; calls by dose curve;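 also: NIH/3T3-derived 3T3Gli1-Luc cells carrying a stable Gli1-driven firefly luciferase reporter; series mostly up to about 92 µM; nearly all actives have a fitted effect of over 15% in size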). The method, boiled down: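 Mouse fibroblast (NIH/3T3) reporter cells with stably integrated Gli1-Luc were treated 24 hr with compound; firefly luciferase luminescence served as the read-out.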
Assay [7] is described as follows: qHTS assay to identify small molecule antagonists of the sonic hedgehog signaling (Shh) pathway (AID 1259369; calls by dose curve; also: nearly all actives have a fitted effect of over 45% in size). The method, boiled down: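 Conditioned medium drives Shh signalling in 3T3Gli1-Luc cells; compounds in DMSO co-applied, 24hr at 37 C, then luciferase luminescence.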
Assay [8] has as its target Estrogen receptor beta (Homo sapiens) (UniProt Q92731). As to the kind of experiment: qHTS assay to identify small molecule agonists of the estrogen receptor beta (ER-beta) signaling pathway (AID 1259377; active = well fitted activation curve with a large enough effect in the signal ratio in the repeat runs, not every such curve was filed as active; the % refers to the signal ratio). The essentials: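 In HEK293T cells bearing a UAS-beta-lactamase reporter under ER-beta control, DMSO-delivered compounds were incubated for 16 hr at 37C. Activity was detected as fluorescence 2 hours after LiveBLAzer B/G FRET substrate addition.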

Assay [9] shares this target. As to the kind of experiment: qHTS assay to identify small molecule antagonists of the estrogen receptor beta (ER-beta) signaling pathway (AID 1259378; active = well fitted inhibition curve with a large enough effect in the signal ratio in the repeat runs, not every such curve was filed as active; the % refers to the signal ratio). The essentials:
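ER-beta-UAS-bla HEK293T (GripTite) cells in 2% charcoal-stripped FBS medium were preincubated 6 hr at 37C, dosed with compound, then stimulated with 1 nM E2 (final) for 16 hr; beta-lactamase reporter read by B/G FRET fluorescence after 2 hr substrate loading.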

Assay [10] can be described thus: qHTS assay to identify small molecule agonists of the androgen receptor (AR) signaling pathway in the presence of an antagonist - cell viability counter screen (AID 1259379).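 Also: MDA-kb2 human breast cancer cells carrying an MMTV luciferase reporter; series mostly up to about 92 µM; nearly all actives have a fitted effect of over 25% in size.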 The essentials: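 A CellTiter-Fluor read-out measured viability of MDA-kb2 reporter cells (MMTV promoter with AR and GR response elements). Treatment: nilutamide 3.0uM final with compounds at 15 concentrations, 16 hr, 37C, 0% CO2.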

The nature of assay [11]: qHTS assay to identify small molecule agonists of the estrogen receptor beta (ER-beta) signaling pathway - cell viability counter screen (AID 1259380). Also: nearly all actives have a fitted effect of over 30% in size. Also: potency is read from the fitted curve at half-maximal effect. The method, boiled down:
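Cells used were ER-beta-UAS-bla HEK293T in medium with 2% charcoal-stripped FBS. They were treated for 16 hr at 37C. Viability came from CellTiter-Glo luminescence.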

Assay [12] can be described thus: qHTS assay to identify small molecule antagonists of the estrogen receptor beta (ER-beta) signaling pathway - cell viability counter screen (AID 1259382). Also: series mostly up to about 92 µM; nearly all actives have a fitted effect of over 55% in size. The method, boiled down: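 Agonist-stimulated (1nM E2) ER-beta-UAS-bla HEK293T cells are incubated with library compounds for 16 hr at 37C. Cell viability is then assessed in the reporter-assay wells by adding CellTiter-Glo and reading luminescence after 30 min.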

Assay [13] addresses Estrogen receptor (Homo sapiens) (UniProt P03372). The experiment in a line: qHTS assay to identify small molecule agonists of the estrogen receptor alpha (ER-alpha) signaling pathway in the presence of an antagonist (AID 1259383; calls by dose curve; also: top concentration of the series differs between compounds; nearly all actives have a fitted effect of over 15% in size). The method, boiled down:
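Using VM7Luc4E2 cells seeded 24hr before treatment, antagonist ICI-182,780 (10.0nM final) was added, followed by compounds at 15 concentrations. Plates incubated 22hr; ONE-Glo luminescence quantified reporter activity.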

A short description of assay [14]: qHTS assay to identify small molecule agonists or antagonists of the thyroid stimulating hormone receptor (TSHR) signaling pathway - wild type cell line counter screen (AID 1259384; calls by dose curve). The essentials:
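Wild-type HEK293 cells were plated 18 h at 37 C/5% CO2, pin-dosed with compound plus Ro20-1724 medium, held 30 min at room temperature, then given cAMP-d2 and anti-cAMP-cryptate; fluorescence was read after 1 h. Fifteen concentrations, triplicate.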

Assay [15] concerns the target Thyrotropin receptor (Homo sapiens) (UniProt P16473). As to the kind of experiment: qHTS assay to identify small molecule antagonists of the thyroid stimulating hormone receptor (TSHR) signaling pathway (AID 1259385; calls by dose curve; also: nearly all actives have a fitted effect of over 20% in size). The method, boiled down:
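TSHR-HEK293 cells were plated and held 18 h at 37C/5% CO2, then given compound plus Ro20-1724 and stimulated with TSH at 1.5 ng/mL final. After 30 min at room temperature, cAMP was detected with cAMP-d2/anti-cAMP-cryptate (1 h) by fluorescence.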

Assay [16] in a line: qHTS assay to identify small molecule agonists of the estrogen receptor alpha (ER-alpha) signaling pathway in the presence of an antagonist - cell viability counter screen (AID 1259386).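 Also: series mostly up to about 92 µM; cells exposed to compounds for 22 h at 37 °C before the viability read; nearly all actives have a fitted effect of over 30% in size.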 The essentials: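 ICI-182,780 at 10.0nM final accompanies the compound titration (15 concentrations, 22hr, 37C) on VM7Luc4E2 cells. The CellTiter-Fluor fluorescence readout runs in the same wells as the luciferase assay.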

Assay [17] deals with Progesterone receptor (Homo sapiens) (UniProt P06401). As to the kind of experiment: qHTS assay to identify small molecule agonists of the progesterone receptor (PR) signaling pathway (AID 1346784; calls by dose curve; also: nearly all actives have a fitted effect of over 30% in size). The method, boiled down:
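Using charcoal-stripped serum (2%) to limit endogenous steroids, PR-UAS-bla HEK 293T cells received compounds for 16 hr at 37C after 6 hr plating; beta-lactamase FRET fluorescence was recorded following 2 hr substrate loading at room temperature.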

The target is the same in assay [18]. As to the kind of experiment: qHTS assay to identify small molecule antagonists of the progesterone receptor (PR) signaling pathway (AID 1346795; active = well fitted inhibition curve with a large enough effect in the signal ratio in the repeat runs, not every such curve was filed as active; the % refers to the signal ratio). The essentials:
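Inhibition of R5020-induced (1 nM final) beta-lactamase reporter signal in PR-UAS-bla HEK293T cells was scored by FRET fluorescence after overnight (16 hr) compound treatment.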

Assay [19] is described as follows: qHTS assay to identify small molecule phospholipidosis (PLD) inducers (AID 1259344; active = well fitted curve in the direction sought with a large enough effect; an effect the other way counts as inactive or inconclusive). The essentials: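 HepG2 cells grown on collagen I take up LipidTOX Red while exposed to compound for 24 h; after fixation they are imaged at 20x and pit metrics are extracted.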
For assay [20], the target named is Androgen receptor (Homo sapiens) (UniProt P10275). The experiment in a line: qHTS assay to identify small molecule agonists of the androgen receptor (AR) signaling pathway in the presence of an antagonist (AID 1259381; calls by dose curve; also: nearly all actives have a fitted effect of over 15% in size). The essentials:
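Using human MDA-kb2 cells with an MMTV promoter–luciferase construct (AR and GR response elements), agonist activity is scored under 3.0uM nilutamide (final) co-treatment; 16hr incubation, 37C, luminescence readout via ONE-Glo.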

Records with an inconclusive call do not appear. Some compounds were tested as several samples or in several runs, with calls that do not always agree. Calls of active or inactive are those of the source. Unless noted, calls follow the shape of the dose curve; as a rule, active = well fitted curve in the direction sought with a large enough effect in the repeat runs; inconclusive = weak or mixed curves; inactive = no such curve, though single readings can be large; an effect the other way counts as inactive or inconclusive.

Chain of Estrogen receptor beta (Homo sapiens) (Q92731 whole entry, looked up): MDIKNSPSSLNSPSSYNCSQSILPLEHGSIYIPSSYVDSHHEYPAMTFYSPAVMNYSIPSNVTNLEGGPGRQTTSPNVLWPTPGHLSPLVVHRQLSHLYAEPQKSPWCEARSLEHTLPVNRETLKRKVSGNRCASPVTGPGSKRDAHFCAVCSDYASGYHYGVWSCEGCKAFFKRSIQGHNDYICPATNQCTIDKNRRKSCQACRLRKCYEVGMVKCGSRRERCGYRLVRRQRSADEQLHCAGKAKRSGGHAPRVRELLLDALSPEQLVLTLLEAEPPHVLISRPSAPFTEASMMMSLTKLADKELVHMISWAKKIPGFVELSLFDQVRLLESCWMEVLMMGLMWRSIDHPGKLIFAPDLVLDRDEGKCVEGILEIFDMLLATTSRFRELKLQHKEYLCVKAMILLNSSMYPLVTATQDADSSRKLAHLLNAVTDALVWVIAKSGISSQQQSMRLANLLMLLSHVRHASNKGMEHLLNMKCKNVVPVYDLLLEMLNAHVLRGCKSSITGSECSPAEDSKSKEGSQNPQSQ
Chain of Progesterone receptor (Homo sapiens) (P06401 whole entry, looked up): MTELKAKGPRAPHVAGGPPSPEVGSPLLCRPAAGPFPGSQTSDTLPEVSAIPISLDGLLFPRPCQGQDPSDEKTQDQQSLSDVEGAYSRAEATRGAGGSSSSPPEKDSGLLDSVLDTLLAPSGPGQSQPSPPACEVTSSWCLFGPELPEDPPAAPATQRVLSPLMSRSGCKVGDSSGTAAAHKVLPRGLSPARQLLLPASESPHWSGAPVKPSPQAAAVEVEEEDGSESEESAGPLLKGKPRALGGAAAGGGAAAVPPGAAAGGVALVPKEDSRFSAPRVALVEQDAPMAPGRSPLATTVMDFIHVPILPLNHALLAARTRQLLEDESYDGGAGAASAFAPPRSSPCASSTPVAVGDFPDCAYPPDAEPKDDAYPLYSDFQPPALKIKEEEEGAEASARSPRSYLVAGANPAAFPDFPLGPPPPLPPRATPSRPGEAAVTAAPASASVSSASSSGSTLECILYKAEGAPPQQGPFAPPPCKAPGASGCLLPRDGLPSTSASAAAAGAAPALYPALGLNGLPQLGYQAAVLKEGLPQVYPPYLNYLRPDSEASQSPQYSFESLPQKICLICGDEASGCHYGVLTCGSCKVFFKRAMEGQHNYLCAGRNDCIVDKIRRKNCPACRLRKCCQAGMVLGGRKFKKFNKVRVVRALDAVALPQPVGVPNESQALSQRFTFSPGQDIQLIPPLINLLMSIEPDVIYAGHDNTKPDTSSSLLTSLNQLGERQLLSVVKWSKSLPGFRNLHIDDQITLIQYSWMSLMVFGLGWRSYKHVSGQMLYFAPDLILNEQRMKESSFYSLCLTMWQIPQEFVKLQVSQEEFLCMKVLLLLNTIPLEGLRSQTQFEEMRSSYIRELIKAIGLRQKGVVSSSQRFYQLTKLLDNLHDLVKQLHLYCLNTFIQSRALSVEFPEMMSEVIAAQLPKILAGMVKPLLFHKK
Chain of Thyrotropin receptor (Homo sapiens) (P16473 whole entry, looked up): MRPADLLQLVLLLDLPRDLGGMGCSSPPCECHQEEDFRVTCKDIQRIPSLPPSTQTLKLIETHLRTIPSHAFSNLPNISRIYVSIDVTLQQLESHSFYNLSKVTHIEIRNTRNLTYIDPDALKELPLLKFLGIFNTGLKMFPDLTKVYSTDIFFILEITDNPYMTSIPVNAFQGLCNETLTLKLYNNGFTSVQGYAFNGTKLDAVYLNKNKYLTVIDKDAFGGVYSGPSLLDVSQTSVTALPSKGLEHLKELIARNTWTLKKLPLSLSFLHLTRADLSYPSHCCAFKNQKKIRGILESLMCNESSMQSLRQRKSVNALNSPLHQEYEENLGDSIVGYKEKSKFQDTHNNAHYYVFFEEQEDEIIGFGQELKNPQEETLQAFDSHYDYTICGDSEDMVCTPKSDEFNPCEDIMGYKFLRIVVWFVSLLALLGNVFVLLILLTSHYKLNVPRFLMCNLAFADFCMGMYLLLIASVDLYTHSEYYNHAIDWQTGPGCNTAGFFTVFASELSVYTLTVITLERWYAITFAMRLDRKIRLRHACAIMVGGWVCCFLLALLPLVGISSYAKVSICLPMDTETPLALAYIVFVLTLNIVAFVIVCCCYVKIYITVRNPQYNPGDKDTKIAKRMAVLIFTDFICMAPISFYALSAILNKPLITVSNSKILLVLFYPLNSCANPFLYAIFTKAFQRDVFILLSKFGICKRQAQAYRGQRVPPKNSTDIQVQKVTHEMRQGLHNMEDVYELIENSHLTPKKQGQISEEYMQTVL
Chain of Androgen receptor (Homo sapiens) (P10275 whole entry, looked up): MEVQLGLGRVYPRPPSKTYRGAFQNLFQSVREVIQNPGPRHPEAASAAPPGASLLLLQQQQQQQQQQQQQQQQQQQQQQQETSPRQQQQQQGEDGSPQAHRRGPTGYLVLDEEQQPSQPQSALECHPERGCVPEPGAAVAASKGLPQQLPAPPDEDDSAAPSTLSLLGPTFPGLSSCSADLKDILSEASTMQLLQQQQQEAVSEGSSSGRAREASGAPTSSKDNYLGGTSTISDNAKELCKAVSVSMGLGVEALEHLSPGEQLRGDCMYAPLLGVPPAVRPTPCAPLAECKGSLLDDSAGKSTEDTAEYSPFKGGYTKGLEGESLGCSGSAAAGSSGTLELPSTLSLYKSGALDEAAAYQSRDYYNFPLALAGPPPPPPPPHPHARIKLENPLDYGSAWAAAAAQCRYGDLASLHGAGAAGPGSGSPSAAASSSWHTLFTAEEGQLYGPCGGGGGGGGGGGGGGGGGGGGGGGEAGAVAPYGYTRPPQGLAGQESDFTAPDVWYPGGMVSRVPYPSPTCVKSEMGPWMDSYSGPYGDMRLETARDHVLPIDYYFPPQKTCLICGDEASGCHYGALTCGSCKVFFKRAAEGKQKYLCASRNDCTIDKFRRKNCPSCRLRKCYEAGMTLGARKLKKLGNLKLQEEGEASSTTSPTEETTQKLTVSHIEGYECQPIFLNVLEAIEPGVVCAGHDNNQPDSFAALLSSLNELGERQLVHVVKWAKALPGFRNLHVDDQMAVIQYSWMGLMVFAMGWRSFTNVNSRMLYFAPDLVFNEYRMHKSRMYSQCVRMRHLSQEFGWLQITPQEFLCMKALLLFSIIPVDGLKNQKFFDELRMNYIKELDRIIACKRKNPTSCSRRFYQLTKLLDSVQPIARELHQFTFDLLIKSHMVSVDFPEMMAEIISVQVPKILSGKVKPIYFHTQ

As for `Cc1ccc(N)cc1Cl`, the Potency result in assay [1], in assay [2], in assay [4], in assay [5], in assay [7] and in assay [8] was “inactive” in each case. In addition, the Potency entry in assay [11], in assay [12], in assay [13], in [15] and in [18] was “inactive” throughout. Also, the molecule was classed as inactive in assay [3], in assay [6], in assay [9], in assay [10], in [14] and in assay [16]. In [17], the outcome was inactive.
`O=NN1CCCC1`: the Potency was 20.2 µM (active) and inactive in assay [1]; 20.2 µM (active) and inactive in [11]. Moreover, the Potency result in assay [2], in [4], in assay [5], in [7], in assay [8] and in assay [12] was “inactive” throughout. Besides, the Potency result in assay [13], in assay [15] and in [18] was “inactive” throughout. Moreover, the call in assay [3], in assay [6], in [9], in assay [10], in [14] and in assay [16] was inactive. For the same molecule, the molecule was classed as inactive in [17].
Take `ClCCBr`: the Potency result in assay [1], in assay [2], in [4], in assay [5], in assay [7] and in assay [8] was “inactive” throughout. The Potency result in [11], in assay [12], in assay [13], in assay [15] and in assay [18] was “inactive” each time. Besides, the result in assay [3], in [6], in assay [9], in assay [10], in [14] and in assay [16] was inactive. The result in assay [17] was inactive.
As to `CC(Br)C(=O)O` (stereo not drawn), the Potency entry in assay [1], in assay [2], in assay [4], in assay [5], in assay [7] and in [8] was “inactive” throughout. The Potency entry in [11], in [12], in assay [13], in assay [15] and in assay [18] was “inactive” throughout. Besides, the molecule was called inactive in assay [3], in [6], in assay [9], in [10], in [14] and in [16]. Besides, the call in assay [17] was inactive.
Turning to `O=[N+]([O-])c1ccccc1`, the Potency result in [1], in [2], in assay [4], in assay [5], in [8] and in assay [11] was “inactive” each time. In addition, the Potency result in [12], in assay [13], in [15] and in [18] was “inactive” in each case. The molecule was called inactive in assay [19], in assay [3], in assay [6], in assay [9], in assay [10] and in assay [14]. For the same molecule, the result in assay [16] and in [17] was inactive.
`O=c1n(Cl)c(=O)n(Cl)c(=O)n1Cl`: the Potency result in assay [1], in assay [2], in [4], in [5], in assay [7] and in [8] was “inactive” each time. For the same molecule, the Potency result in [11], in assay [12], in [13], in assay [15] and in assay [18] was “inactive” throughout. Also, the result in assay [19], in [3], in [6], in assay [9], in assay [10] and in assay [14] was inactive. Further, the result in assay [16] and in [17] was inactive.
For the molecule `c1cc2c3c(cccc3c1)CC2`, the Potency entry in assay [1], in assay [2], in assay [4], in [5], in assay [7] and in assay [8] was “inactive” throughout. The Potency result in assay [11], in assay [12], in [13], in assay [15] and in assay [18] was “inactive” each time. The result in assay [3], in assay [6], in assay [9], in assay [10], in [20] and in assay [14] was inactive. Also, the result in assay [16] and in [17] was inactive.

Values taken from PubChem BioAssay (Tox21).
